Data reported in PubChem BioAssay (Tox21).
Results filed as inconclusive are left out. Calls of active or inactive are those of the source. Unless noted, calls come from the whole dose curve; as a rule, active = well fitted curve in the direction sought with a large enough effect in the repeat runs; inconclusive = weak or mixed curves; inactive = no such curve, though single readings can be large; an effect the other way counts as inactive or inconclusive.

How the values were obtained:
[1] = qHTS assay to identify small molecule agonists of the RXR signaling pathway - cell viability counter screen (AID 1159529);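 note: HEK 293T cells carrying an RXR-alpha UAS beta-lactamase reporter; series mostly up to about 77 µM; nearly all actives have a fitted effect of over 50% in size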
Summary of the method: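 HEK 293T RXRa-bla cells, 2% CS-FBS; 5 h settle; cpd 16 h 37 C, 5% CO2; CellTiter-Glo 30 min RT, luminescence. Tetraoctyl ammonium bromide as positive control.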

[2] = qHTS assay to identify small molecule antagonists of the retinoic acid receptor (RAR) signaling pathway (AID 1159552; note: nearly all actives have a fitted effect of over 50% in size; note: potency is the fitted concentration of half-maximal effect)
Summary of the method: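 Cells of the C3RL4 line were seeded, incubated overnight, then dosed with compounds in DMSO followed immediately by retinol (1 uM final). Six hours later luciferase detection reagent went in; signal was measured after 30 min at RT.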

[3] = qHTS assay to identify small molecule antagonists of the estrogen related receptor (ERR) signaling pathway from Tox21 library - cell viability counter screen (AID 1224834); note: nearly all actives have a fitted effect of over 30% in size; note: potency is the fitted concentration of half-maximal effect
Summary of the method: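 Multiplexed viability counter screen in ERR cells: 17.5 h compound exposure at 37 C, CellTiter-Fluor added, 30 min at 37 C/5% CO2, fluorescence read.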

[4] = qHTS assay to identify small molecule antagonists of the constitutive androstane receptor (CAR) signaling pathway - cell viability counter screen (AID 1224837); note: nearly all actives have a fitted effect of over 45% in size; note: potency is the fitted concentration of half-maximal effect
Summary of the method: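 Read-out: CellTiter-Fluor fluorescence after 23 hr at 37 C/5% CO2. Cells: HepG2 double-stable for hCAR and CYP2B6-2.2kb. Compounds tested at 15 concentrations in the presence of CITCO, final concentration 50 nM.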

[5] = biological target: Nuclear receptor subfamily 1 group I member 3 (Homo sapiens) (UniProt Q14994); test: qHTS assay to identify small molecule agonists of the constitutive androstane receptor (CAR) signaling pathway (AID 1224839); note: nearly all actives have a fitted effect of over 15% in size; note: potency is the fitted concentration of half-maximal effect
Sequence of Nuclear receptor subfamily 1 group I member 3 (Homo sapiens) (Q14994 whole entry, looked up): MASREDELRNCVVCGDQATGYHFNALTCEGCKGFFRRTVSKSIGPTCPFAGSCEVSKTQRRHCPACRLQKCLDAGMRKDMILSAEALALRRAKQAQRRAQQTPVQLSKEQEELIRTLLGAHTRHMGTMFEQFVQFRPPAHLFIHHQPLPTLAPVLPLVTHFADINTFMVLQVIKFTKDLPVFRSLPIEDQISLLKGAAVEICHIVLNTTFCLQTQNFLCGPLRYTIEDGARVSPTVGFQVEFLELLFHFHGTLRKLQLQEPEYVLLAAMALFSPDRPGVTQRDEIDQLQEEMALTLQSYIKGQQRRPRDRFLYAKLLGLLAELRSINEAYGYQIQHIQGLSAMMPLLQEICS
Summary of the method: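 HepG2-CYP2B6-hCAR cells, 2500/well, 4 h pre-incubation; compounds 15 conc.; PK11195 0.75 uM final; 24 h, 37 C/5% CO2; ONE-Glo luciferase read.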

[6] = qHTS assay to identify small molecule antagonists of the estrogen related receptor signaling pathway with the pleiotropic PPARgamma coactivator (PGC) from Tox21 10K library - cell viability counter screen (AID 1224840; active = well fitted cell-killing curve with a large enough effect in the repeat runs, not every such curve was filed as active; note: nearly all actives have a fitted effect of over 40% in size; note: potency is the fitted concentration of half-maximal effect)
Summary of the method: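 Fluorescence read-out of CellTiter-Fluor viability reagent, added after cells had been exposed to compound in DMSO for 17.5 h at 37 C; 30 min development at 37 C/5% CO2. Cells: PGC/ERR line, 2,000/well.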

[7] = qHTS assay to identify small molecule antagonists of the retinoid acid receptor (RAR) signaling pathway - cell viability counter screen (AID 1159551); note: nearly all actives have a fitted effect of over 35% in size
Summary of the method: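 C3RL4 RARE-luciferase line; cpds + retinol 1 uM final, 6 h, 37 C/5% CO2; CellTiter-Glo ATP luminescence, 30 min RT.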

[8] = biological target: Luciferin 4-monooxygenase (Photinus pyralis) (UniProt P08659); test: qHTS assay to identify small molecule inhibitors of firefly luciferase (AID 1224835); note: nearly all actives have a fitted effect of over 25% in size; note: potency is the fitted concentration of half-maximal effect
Sequence of Luciferin 4-monooxygenase (Photinus pyralis) (P08659 whole entry, looked up): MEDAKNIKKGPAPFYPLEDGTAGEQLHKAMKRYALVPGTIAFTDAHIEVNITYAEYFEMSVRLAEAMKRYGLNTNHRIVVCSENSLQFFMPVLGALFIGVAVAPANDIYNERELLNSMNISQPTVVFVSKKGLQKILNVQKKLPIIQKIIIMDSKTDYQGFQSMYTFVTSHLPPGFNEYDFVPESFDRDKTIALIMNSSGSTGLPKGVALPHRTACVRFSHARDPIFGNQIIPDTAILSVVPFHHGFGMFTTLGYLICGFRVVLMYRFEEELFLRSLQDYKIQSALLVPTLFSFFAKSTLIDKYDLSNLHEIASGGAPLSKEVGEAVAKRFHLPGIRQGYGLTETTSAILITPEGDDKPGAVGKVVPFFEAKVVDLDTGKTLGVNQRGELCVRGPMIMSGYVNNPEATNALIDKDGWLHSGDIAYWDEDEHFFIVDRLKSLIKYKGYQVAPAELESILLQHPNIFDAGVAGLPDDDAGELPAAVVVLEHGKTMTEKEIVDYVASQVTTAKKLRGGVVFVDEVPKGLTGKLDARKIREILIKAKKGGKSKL
Summary of the method: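 Quantitative HTS format; KM concentrations of both substrates. Purified P. pyralis FLuc activity quantified from luminescence images.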

[9] = qHTS assay to identify small molecule agonists of the constitutive androstane receptor (CAR) signaling pathway - cell viability counter screen (AID 1224836); note: nearly all actives have a fitted effect of over 45% in size; note: potency is the fitted concentration of half-maximal effect
Summary of the method: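 HepG2-CYP2B6-hCAR, 2500 cells/well, 4 h pre-incubation; cpd 15 conc + PK11195 0.75 uM final; 23 h, 37 C/5% CO2; CellTiter-Fluor, fluorescence.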

[10] = qHTS assay to identify small molecule antagonists of the estrogen related receptor signaling pathway with the pleiotropic PPARgamma coactivator (PGC) from Tox21 10K library (AID 1224841; call rule not given here; note: actives are mostly falling curves and most rising ones were filed inactive; nearly all actives have a fitted effect of over 50% in size; note: potency is the fitted concentration of half-maximal effect)
Summary of the method: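 Luminescence read-out (One-Glo luciferase reagent, 30 min at room temperature) from PGC/ERR cells exposed to DMSO-dissolved test compounds for 18 h at 37 C; cells, 2,000 per well, had been preincubated 6 h before compound transfer.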

[11] = qHTS assay to identify small molecule agonists of the estrogen related receptor signaling pathway with the pleiotropic PPARgamma coactivator (PGC) from Tox21 10K library (AID 1224842); note: nearly all actives have a fitted effect of over 15% in size; note: potency is the fitted concentration of half-maximal effect
Summary of the method: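 PGC/ERR reporter cells (NTP line) were seeded 2,000 per well, rested 6 h at 37 C/5% CO2, then pin-dosed with compounds in DMSO for 18 h at 37 C; luciferase read by One-Glo luminescence after 30 min at room temperature.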

[12] = qHTS assay to identify small molecule antagonists of the estrogen related receptor (ERR) signaling pathway - cell viability counter screen (AID 1224818); note: series mostly up to about 46 µM
Summary of the method: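 Fluorescence from CellTiter-Fluor, read 30 min after reagent addition at 37 C, measured viability of ERR cells exposed to compounds for 17.5 h. Cells had settled 6 h before dosing.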

[13] = qHTS assay to identify small molecule antagonists of the estrogen related receptor signaling pathway with the pleiotropic PPARgamma coactivator (PGC) cell viability counter screen (AID 1224822; note: series mostly up to about 46 µM)
Summary of the method: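 Fluorescence read-out of CellTiter-Fluor after 30 min at 37 C; PGC/ERR cells, 2,000 per well, had been exposed to DMSO-dissolved compounds for 17.5 h following a 6 h pre-incubation.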

[14] = biological target: Nuclear receptor subfamily 1 group I member 3 (Homo sapiens) (UniProt Q14994); test: qHTS assay to identify small molecule antagonists of the constitutive androstane receptor (CAR) signaling pathway (AID 1224838);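 note: HepG2 cells stably expressing hCAR with CYP2B6 luciferase reporter stimulated by CITCO; nearly all actives have a fitted effect of over 40% in size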; note: potency is the fitted concentration of half-maximal effect
Summary of the method: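 Read-out: ONE-Glo luciferase luminescence after 30 min at room temperature. HepG2-CYP2B6-hCAR double-stable cells, compounds in 15-point titration plus 50 nM CITCO final, 24 h at 37 C/5% CO2.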

[15] = qHTS assay to identify small molecule agonists of the retinoic acid receptor (RAR) signaling pathway (AID 1159553)
Summary of the method: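 RARE-luc C3RL4 cells; overnight attachment 37 C/5% CO2; compound (DMSO) 6 hr; luciferase reagent, 30 min RT; luminescence read-out.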

[16] = qHTS assay to identify small molecule antagonists of the estrogen related receptor (ERR) signaling pathway (AID 1224819; note: potency is the fitted concentration of half-maximal effect; nearly all actives have a fitted effect of over 50% in size)
Summary of the method: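 Luminescence readout (One-Glo, 30 min, RT) of ERR cell line after 18 h compound exposure at 37 C; cells seeded 2,000/well, pre-incubated 6 h, compounds pinned from DMSO stocks.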

[17] = qHTS assay to identify small molecule agonists of the estrogen related receptor (ERR) signaling pathway (AID 1224820)
Summary of the method: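 An ERR cell line provided by NTP was seeded at 2,000 cells per well and allowed to settle for 6 h before compounds in DMSO were added. After 18 h at 37 C, luciferase activity was measured by One-Glo luminescence.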

[18] = test system: estrogen-related receptor alpha (ERRalpha) with PGC-1alpha coactivator, human; test: qHTS assay to identify small molecule antagonists of the estrogen related receptor signaling pathway with the pleiotropic PPARgamma coactivator (PGC) (AID 1224821; calls by dose curve)
Summary of the method: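 A PGC/ERR cell line supplied by NTP is seeded, allowed 6 h at 37 C, and treated with test compounds in DMSO for 18 h. Signal is then measured as luciferase luminescence using One-Glo.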

[19] = qHTS assay to identify small molecule agonists of the estrogen related receptor signaling pathway with the pleiotropic PPARgamma coactivator (PGC) (AID 1224823)
Summary of the method: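 Compounds dissolved in DMSO are added by pin tool to PGC/ERR cells that have settled for 6 h, and incubation continues 18 h at 37 C. Reporter output is measured as One-Glo luminescence.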

Measured: Potency

OCC1CC=CCC1 (configuration not stated)
inactive: [1] | [2] | [3] | [4] | [5] | [6]

O=C1NCCN1
inactive: [1] | [7] | [3] | [8] | [9] | [4] | [6] | [10] | [11]

C(=C\c1ccccc1)/CN1CCN(C(c2ccccc2)c2ccccc2)CC1
inactive: [12] | [13] | [3] | [9] | [4] | [14] | [5]

CC1CC(=O)NN=C1c1ccc(NCC(C)(C)NCC(O)COc2cc(Cl)ccc2C#N)cc1 (configuration not stated)
inactive: [7] | [2] | [15] | [3] | [9] | [4] | [14] | [5] | [6] | [10]

CCc1nn(CCCN2CCN(c3cccc(Cl)c3)CC2)c(=O)n1CCOc1ccccc1
inactive: [8] | [4] | [14] | [5] | [6]
active: [3] 29.8 µM

Cc1oc(C)c(C(=O)Nc2ccccc2)c1C
inactive: [2] | [15] | [3] | [9] | [4] | [6] | [11]

CO[C@H]1C=CO[C@@]2(C)Oc3c(C)c(O)c4c(O)c(c5c(c4c3C2=O)=NC2(CCN(CC(C)C)CC2)N=5)NC(=O)/C(C)=C\C=C/[C@H](C)[C@H](O)[C@@H](C)[C@@H](O)[C@@H](C)[C@H](OC(C)=O)[C@@H]1C
active: [3] 47.5 µM | [9] 53.3 µM | [4] 47.5 µM | [10] 23.8 µM
inactive: [7] | [15] | [14] | [5] | [11]

COc1cc2c(cc1OC)-c1cc(=Nc3c(C)cc(C)cc3C)n(C)c(=O)n1CC2
active: [16] 17.4 µM | [11] 13.3 µM
not listed: [1] | [3] | [5] | [13] | [15]
inactive: all other assays above

CCC(C)=O
inactive: [7] | [15] | [3] | [8] | [4] | [6] | [10]

O=C(CCCN1CCN(c2ccc(F)cc2)CC1)NC1c2ccccc2CSc2ccccc21 (configuration not stated)
inactive: [7] | [3] | [8] | [5] | [6]
active: [14] 29.8 µM

O=C(Nc1ccc([N+](=O)[O-])cc1)Nc1ccc([N+](=O)[O-])cc1
inactive: [7] | [2] | [15] | [3] | [9] | [4] | [6]

CCOC(=O)CC(=O)C(=O)OCC
inactive: [7] | [2] | [15] | [8] | [5] | [6] | [11]
active: [10] 54.5 µM

OCCSc1ccccc1
inactive: [3] | [9] | [4] | [14] | [5] | [6]

C=CC(C)(C)CC(=O)OC
inactive: [15] | [8] | [5]
active: [2] 15.4 µM | [3] 1.22 µM | [14] 15.4 µM

CC(C)(C)CC(C)(C)c1ccc(OCCO)cc1
active: [3] 48.3 µM | [9] 48.3 µM | [4] 43 µM | [6] 54.2 µM | [10] 19.2 µM
inactive: [2] | [15] | [8] | [11]

Brc1cc(-c2ccc(Br)c(Br)c2Br)cc(Br)c1Br
active: [5] 24 µM
inactive: [7] | [15] | [3] | [8] | [4] | [14] | [6]

CCC(=O)Oc1ccc(/C(CC)=C(\CC)c2ccc(OC(=O)CC)cc2)cc1
inactive: [2] | [8] | [9] | [4] | [6] | [11]

CCCCCC=CCC=CCCCCCCCC(=O)OCC
inactive: [7] | [3] | [8] | [9] | [4] | [5] | [6]

CCCCC(=O)O[C@]1(C(=O)CO)[C@@H](C)C[C@H]2[C@@H]3CCC4=CC(=O)C=C[C@]4(C)[C@@]3(F)[C@@H](O)C[C@@]21C
inactive: [7] | [8] | [9] | [4] | [11]
active: [2] 61.1 µM

NC(=O)Cn1c(=O)cc(CCN2CCN(c3nccc4sccc34)CC2)c2ccc(F)cc21
active: [3] 48.6 µM | [8] 44.8 µM | [10] 61.1 µM
inactive: [7] | [11]

O=C(O)c1cccc(O)c1
inactive: [2] | [15] | [3] | [8] | [9] | [4] | [5] | [6]
